Data taken from PubChem BioAssay AID1347414 (National Center for Advancing Translational Sciences (NCATS), 2020).
Inconclusive results are not listed. Active and inactive are the calls of the source. The call rests on the fitted dose curve; in most records, active means well fitted inhibition curve with a large enough effect; inconclusive means small, poorly fitted or top-dose-only effect; inactive means no such curve, though single readings can be large or run the other way. Numbered stars: 1 amine (or outer) side, 2 acyl side, 3 side chain; on linkers, the order of the positions; unused ones are H or OH. Bridge positions count the residues as written; N and C are the ends. Square brackets hold non-standard residues; d marks the D form. Peptide text beside a SMILES is read from it. I, II: the chains in the order shown. Actinocin(9to1) = Cc1c2oc3c(C)ccc(C(=O)[*:1])c3nc-2c(C(=O)[*:2])c(N)c1=O; NMeV = CN[C@H](C(=O)O)C(C)C; Sar = CNCC(=O)O

Assay: qHTS to identify inhibitors of the type 1 interferon - major histocompatibility complex class I in skeletal muscle: Secondary screen by immunofluorescence; further: nearly all actives have a fitted effect of over 70% in size
Conditions: C25cl48 myoblasts, IFN-b induced HLA-ABC immunofluorescence, 24 h; series mostly up to 49.8 µM
Outline: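 HLA-ABC immunofluorescence, with nuclear and cell-body stains, was quantified by laser scanning cytometry. Read-out followed 24 h of IFN-beta (4.0 ng/ml) stimulation of C25cl48 human myoblasts with compounds titrated 1:3 over 11 points from 50 uM, with ruxolitinib as inhibitor control.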
Potency means the concentration at half of the fitted maximal effect.

Potency, active:
C=C1C(=O)O[C@@H]2[C@H]3O[C@]3(C)CC/C=C(\C)CC[C@@H]12 7260 nM
CN1CCN(Cc2ccc(NC(=O)Nc3ccc(Oc4cc(NC(=O)C5CC5)ncn4)cc3)cc2C(F)(F)F)CC1 64.7 nM
CC(C)[C@H](C(=O)Nc1ccc(C(=O)NO)cc1)c1ccccc1 458 nM
O=C(/C=C/c1cccc(S(=O)(=O)Nc2ccccc2)c1)NO 514 nM
CC(C)c1cc(CNc2nc(Nc3cc(C4CC4)[nH]n3)cc(N3CCN(C)CC3)n2)on1 4580 nM
C#Cc1cccc(Nc2ncnc3cc(OC)c(OCCCCCCC(=O)NO)cc23)c1 289 nM
COc1cccc2c1C(=O)c1c(O)c3c(c(O)c1C2=O)C[C@@](O)(C(=O)CO)C[C@@H]3O[C@H]1C[C@H](N)[C@H](O)[C@H](C)O1 230 nM
O=C1NCCc2[nH]c(-c3ccncc3)cc21 2570 nM
CC(C)C[C@H](NC(=O)CNC(=O)c1cc(Cl)ccc1Cl)B1OC(=O)CC(CC(=O)O)(C(=O)O)O1 (some centres not stated) 814 nM
O=C(Nc1nc2cccc(-c3ccc(CN4CCS(=O)(=O)CC4)cc3)n2n1)C1CC1 1820 nM
C=C1C(=O)O[C@@H]2[C@H]3O[C@]3(C)CCC=C(C)CC[C@@H]12 2890 nM
CN(C)c1ccc(C(=O)NCCCCCCC(=O)NO)cc1 647 nM
COc1cc(C(=O)N2CCC(N3CCN(C)CC3)CC2)ccc1Nc1ncc2c(n1)N(C)c1ccccc1C(=O)N2C 6470 nM
Cc1ncc(-c2ccnc(Nc3ccc(S(C)(=O)=O)cc3)n2)n1C(C)C 914 nM
CCC[C@H](NC(=O)/C(C#N)=C/c1cccc(Br)n1)c1ccccc1 6470 nM
CNC(=O)c1cc(Oc2ccc(NC(=O)Nc3cc(C(C)(C)C)nn3-c3ccc4ncccc4c3)c(F)c2)ccn1 1820 nM
COc1nnc2ccc(N3CCC(c4ccc(OCCN5CCN(C)C(=O)[C@H]5C)cc4)CC3)nn12 14.5 nM
Cc1c2oc3c(C)ccc(C(=O)N[C@@H]4C(=O)N[C@H](C(C)C)C(=O)N5CCC[C@H]5C(=O)N(C)CC(=O)N(C)[C@@H](C(C)C)C(=O)O[C@@H]4C)c3nc-2c(C(=O)N[C@@H]2C(=O)N[C@H](C(C)C)C(=O)N3CCC[C@H]3C(=O)N(C)CC(=O)N(C)[C@@H](C(C)C)C(=O)O[C@@H]2C)c(N)c1=O (I: T[dV]P[Sar][NMeV] / II: T[dV]P[Sar][NMeV]; ester I:1-I:C, II:1-II:C; linker I:N-II:N via Actinocin(9to1)) 57.6 nM
CN1C/C=C/CCOc2cccc(c2)-c2ccnc(n2)Nc2cccc(c2)C1 115 nM
O=C(/C=C/c1ccc(CN(CCO)CCc2c[nH]c3ccccc23)cc1)NO 36.4 nM
COc1ccc(CNc2nc(N(CCO)CCO)nc3c2ncn3C(C)C)cc1 8140 nM
COc1cc(F)ccc1-c1ncnc(Nc2cccc(CS(C)(=N)=O)c2)n1 (configuration not stated) 814 nM
CC(=O)c1cnc2ccc(-c3cc(Cl)c(O)c(Cl)c3)nc2c1NC1CCC(CN(C)C)CC1 (configuration not stated) 45.8 nM
CNC(=O)c1nn(C)c2c1C(C)(C)Cc1cnc(Nc3ccc(N4CCN(C)CC4)cc3)nc1-2 5760 nM

Potency, inactive:
O=c1[nH]c2cc(Cl)ccc2c(O)c1-c1ccc(Oc2ccccc2)cc1
C[C@]12C=CC(=O)C=C1CC[C@H]1[C@@H]3C[C@@H](O)[C@](O)(C(=O)CO)[C@@]3(C)C[C@H](O)[C@@]12F
COC1CC(C(=O)c2ccc3c(N)ncc(-c4ccc(-c5cnn(C)c5)cc4)c3n2)C1 (configuration not stated)
CCCOc1ccc2nc(NC(=O)OC)[nH]c2c1
COC(=O)N[C@@H](C)CNc1nccc(-c2cn(C(C)C)nc2-c2cc(Cl)cc(NS(C)(=O)=O)c2F)n1
CO[C@@H]1[C@@H](O)[C@H](O)[C@@H](n2c3c(Cl)cccc3c3c4c(c5c6cccc(Cl)c6[nH]c5c32)C(=O)NC4=O)O[C@H]1CO
C[C@H]1C[C@@H]2[C@H]([C@@H](O)C[C@@]3(C)[C@H]2CC[C@]3(O)C(=O)CO)[C@@]2(C)C=CC(=O)C=C12
CCc1c(-c2ccccc2C)nc2c(C#N)c[nH]n2c1=O
